Assay [1] concerns the target T1, Serine/threonine-protein kinase BRSK1 (Homo sapiens) (UniProt Q8TDC3).
T1 sequence (whole entry): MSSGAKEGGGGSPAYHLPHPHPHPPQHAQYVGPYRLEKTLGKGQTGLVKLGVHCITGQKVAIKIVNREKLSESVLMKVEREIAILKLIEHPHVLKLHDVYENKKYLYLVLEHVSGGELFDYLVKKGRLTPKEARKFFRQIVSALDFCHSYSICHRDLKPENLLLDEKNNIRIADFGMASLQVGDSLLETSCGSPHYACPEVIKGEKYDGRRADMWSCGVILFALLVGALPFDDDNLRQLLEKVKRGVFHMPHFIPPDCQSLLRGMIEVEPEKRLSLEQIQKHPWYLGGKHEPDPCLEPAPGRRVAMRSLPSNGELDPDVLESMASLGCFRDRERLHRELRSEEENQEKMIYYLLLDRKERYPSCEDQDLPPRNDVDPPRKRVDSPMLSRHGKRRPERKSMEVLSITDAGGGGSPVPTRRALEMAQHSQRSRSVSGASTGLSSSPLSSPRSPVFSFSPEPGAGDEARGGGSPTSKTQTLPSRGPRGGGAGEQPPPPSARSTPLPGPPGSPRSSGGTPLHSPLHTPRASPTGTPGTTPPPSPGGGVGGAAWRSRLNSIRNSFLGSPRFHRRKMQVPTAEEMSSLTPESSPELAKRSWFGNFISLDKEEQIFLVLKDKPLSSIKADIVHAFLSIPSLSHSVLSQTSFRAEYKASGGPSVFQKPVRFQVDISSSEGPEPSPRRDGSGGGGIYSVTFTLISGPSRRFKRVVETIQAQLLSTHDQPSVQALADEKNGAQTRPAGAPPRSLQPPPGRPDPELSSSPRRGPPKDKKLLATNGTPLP
As to conditions: at 1 µM.

For assay [2], the target named is T1, Serine/threonine-protein kinase BRSK1 (Homo sapiens). As to conditions: at 10 µM.
Assay [3] concerns the target T2, Serine/threonine-protein kinase BRSK2 (Homo sapiens) (UniProt Q8IWQ3).
T2 sequence (whole entry): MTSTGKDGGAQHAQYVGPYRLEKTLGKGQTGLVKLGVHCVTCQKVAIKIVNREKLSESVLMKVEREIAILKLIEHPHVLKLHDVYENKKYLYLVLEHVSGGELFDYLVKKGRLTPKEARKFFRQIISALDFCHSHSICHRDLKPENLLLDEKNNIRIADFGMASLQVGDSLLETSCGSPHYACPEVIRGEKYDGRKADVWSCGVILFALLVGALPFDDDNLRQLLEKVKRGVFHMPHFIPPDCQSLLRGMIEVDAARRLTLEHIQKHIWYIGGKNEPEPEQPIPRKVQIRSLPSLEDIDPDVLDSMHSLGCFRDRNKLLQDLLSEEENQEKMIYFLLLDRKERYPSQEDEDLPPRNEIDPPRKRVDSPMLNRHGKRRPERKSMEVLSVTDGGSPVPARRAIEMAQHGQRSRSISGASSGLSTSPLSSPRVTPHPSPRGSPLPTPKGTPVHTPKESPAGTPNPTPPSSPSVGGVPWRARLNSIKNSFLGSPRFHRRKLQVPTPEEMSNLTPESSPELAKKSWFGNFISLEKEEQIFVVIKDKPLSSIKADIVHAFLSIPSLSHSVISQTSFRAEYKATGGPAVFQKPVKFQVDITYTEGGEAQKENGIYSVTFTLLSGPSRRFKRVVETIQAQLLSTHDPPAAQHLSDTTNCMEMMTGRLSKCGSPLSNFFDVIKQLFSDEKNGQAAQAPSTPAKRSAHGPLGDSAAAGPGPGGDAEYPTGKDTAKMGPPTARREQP
As to conditions: at 1 µM.

Assay [4] addresses T2, Serine/threonine-protein kinase BRSK2 (Homo sapiens). As to conditions: at 10 µM.
Assay [5] concerns the target T3, Cyclin-dependent kinase 2/cyclin A (Homo sapiens) (UniProt P24941+P20248+P78396). As to conditions: at 10 µM.
The target in assay [6] is T4, CDK3/cyclin E (Homo sapiens) (UniProt P24864+O96020+Q00526). As to conditions: at 1 µM.
In assay [7] the target is T4, CDK3/cyclin E (Homo sapiens). As to conditions: at 10 µM.
The target of assay [8] is T5, Cyclin-dependent kinase 5/CDK5 activator 1 (Homo sapiens) (UniProt Q00535+Q15078). As to conditions: at 1 µM.
Assay [9] has as its target T5, Cyclin-dependent kinase 5/CDK5 activator 1 (Homo sapiens). As to conditions: at 10 µM.
For assay [10] the target is unchanged. As to conditions: at 1 µM. This is another data set of the same source.
The target is the same in assay [11]. As to conditions: at 10 µM. This is another data set of the same source.
Assay [12] addresses T6, CDK6/cyclin D3 (Homo sapiens) (UniProt P30281+Q00534). As to conditions: at 1 µM.
The target of assay [13] is T6, CDK6/cyclin D3 (Homo sapiens). As to conditions: at 10 µM.
Assay [14] has as its target T7, Cyclin-dependent kinase 7/ cyclin H (Homo sapiens) (UniProt P51946+P50613). As to conditions: at 1 µM.
Assay [15] addresses T7, Cyclin-dependent kinase 7/ cyclin H (Homo sapiens). As to conditions: at 10 µM.
The target of assay [16] is T8, Cyclin-dependent kinase 1/cyclin B1 (Homo sapiens) (UniProt P06493+P14635). As to conditions: at 1 µM.
Assay [17] has as its target T8, Cyclin-dependent kinase 1/cyclin B1 (Homo sapiens). As to conditions: at 10 µM.
Assay [18] concerns the target T3, Cyclin-dependent kinase 2/cyclin A (Homo sapiens). As to conditions: at 1 µM.
Assay [19] deals with T9, Cyclin-dependent kinase 2/cyclin E (Homo sapiens) (UniProt P24864+P24941+O96020). As to conditions: at 1 µM.
Assay [20] has as its target T9, Cyclin-dependent kinase 2/cyclin E (Homo sapiens). As to conditions: at 10 µM.

Nine molecules from ChEMBL document CHEMBL2218924, “A broad activity screen in support of a chemogenomic map for kinase signalling research and drug discovery” (Biochem J, 2013) can be followed below.

T8 sequence (P06493 whole entry, looked up): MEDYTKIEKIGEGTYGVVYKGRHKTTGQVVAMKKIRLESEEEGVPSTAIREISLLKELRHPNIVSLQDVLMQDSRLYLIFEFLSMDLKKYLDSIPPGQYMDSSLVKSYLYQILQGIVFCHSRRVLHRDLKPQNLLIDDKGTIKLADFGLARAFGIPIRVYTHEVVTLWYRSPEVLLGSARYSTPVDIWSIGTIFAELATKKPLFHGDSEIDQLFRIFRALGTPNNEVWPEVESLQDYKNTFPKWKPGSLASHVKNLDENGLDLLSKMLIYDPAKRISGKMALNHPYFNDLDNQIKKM
T8 sequence (P14635 whole entry, looked up): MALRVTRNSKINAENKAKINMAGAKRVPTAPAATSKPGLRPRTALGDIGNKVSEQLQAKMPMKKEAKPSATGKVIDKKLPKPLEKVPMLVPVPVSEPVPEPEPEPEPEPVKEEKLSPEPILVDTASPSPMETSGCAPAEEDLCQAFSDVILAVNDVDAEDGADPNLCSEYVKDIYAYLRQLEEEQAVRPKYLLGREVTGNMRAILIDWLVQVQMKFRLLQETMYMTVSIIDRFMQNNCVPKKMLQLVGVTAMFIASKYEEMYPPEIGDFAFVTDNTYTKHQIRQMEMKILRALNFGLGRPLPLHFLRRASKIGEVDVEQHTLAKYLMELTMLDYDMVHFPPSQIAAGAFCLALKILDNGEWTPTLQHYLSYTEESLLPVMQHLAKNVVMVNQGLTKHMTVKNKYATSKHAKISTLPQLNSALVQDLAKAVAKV
T4 sequence (O96020 whole entry, looked up): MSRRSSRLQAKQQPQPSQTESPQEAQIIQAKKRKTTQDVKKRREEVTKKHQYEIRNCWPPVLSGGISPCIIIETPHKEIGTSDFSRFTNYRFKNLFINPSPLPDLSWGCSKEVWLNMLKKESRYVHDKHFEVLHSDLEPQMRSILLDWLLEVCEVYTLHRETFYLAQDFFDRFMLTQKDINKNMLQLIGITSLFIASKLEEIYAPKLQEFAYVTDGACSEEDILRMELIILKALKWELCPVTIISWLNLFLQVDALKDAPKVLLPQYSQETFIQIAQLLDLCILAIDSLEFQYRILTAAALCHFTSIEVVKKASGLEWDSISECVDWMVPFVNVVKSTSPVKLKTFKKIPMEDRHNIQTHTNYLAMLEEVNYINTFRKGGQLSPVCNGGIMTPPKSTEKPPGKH
T4 sequence (P24864 whole entry, looked up): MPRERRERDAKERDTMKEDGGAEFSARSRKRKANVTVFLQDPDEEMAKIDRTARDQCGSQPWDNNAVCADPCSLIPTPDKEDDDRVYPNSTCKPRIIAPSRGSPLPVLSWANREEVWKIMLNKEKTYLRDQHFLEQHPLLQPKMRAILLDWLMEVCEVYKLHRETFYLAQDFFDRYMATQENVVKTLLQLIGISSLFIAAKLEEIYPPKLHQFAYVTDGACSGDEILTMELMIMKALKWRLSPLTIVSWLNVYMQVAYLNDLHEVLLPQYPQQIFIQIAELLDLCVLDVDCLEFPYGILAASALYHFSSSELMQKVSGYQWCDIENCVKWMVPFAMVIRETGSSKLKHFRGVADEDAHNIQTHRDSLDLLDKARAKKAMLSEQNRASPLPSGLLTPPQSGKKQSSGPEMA
T4 sequence (Q00526 whole entry, looked up): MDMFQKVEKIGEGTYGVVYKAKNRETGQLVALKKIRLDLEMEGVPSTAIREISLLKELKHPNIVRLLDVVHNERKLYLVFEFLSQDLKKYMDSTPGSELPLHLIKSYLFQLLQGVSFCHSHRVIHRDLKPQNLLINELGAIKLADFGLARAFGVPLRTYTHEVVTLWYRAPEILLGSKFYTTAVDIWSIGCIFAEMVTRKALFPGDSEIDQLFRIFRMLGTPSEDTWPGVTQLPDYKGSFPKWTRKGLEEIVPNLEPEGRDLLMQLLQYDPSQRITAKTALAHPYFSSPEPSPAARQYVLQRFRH

For `c1ccc2c(-c3ccncc3)c[nH]c2c1`, the residual activity in assay [1] amounted to 52%; in [2], 59%; in assay [3] it was 106%; in [4], 61%; in assay [5] it was 83%; in assay [6], 90%. The residual activity in [7] was determined as 73%; in [8], 91%; in [9] it was 74%; in assay [10], 86%; in [11] it was 75%; in assay [12] it was 85%. Besides, the residual activity in [13] is 82%; in assay [14], 83%; in [15] it was 94%.
On to `O=c1c2ccccc2[nH]c(=S)n1CCN1CCC(=C(c2ccc(F)cc2)c2ccc(F)cc2)CC1`, for which the residual activity in assay [1] was 63%; in assay [2], 78%; in assay [3], 96%; in assay [4], 72%; in [16], 114%; in [17], 104%. The residual activity in [18] worked out at 143%; in assay [5], 80%; in assay [19], 99%; in assay [20] it was 88%; in [6], 114%; in assay [7], 86%. Also, the residual activity was determined as 97% in [8]; 89% in [9]; 108% in assay [10]; 97% in [11]; 99% in [12]; 88% in assay [14]. Further, in assay [15], the residual activity amounted to 95%.
In the case of `CCN(CC)C(=O)c1ccc(Nc2nc(OCC3CCCCC3)c3nc[nH]c3n2)cc1`, the residual activity in [1] worked out at 62%; in assay [2] it was 15%; in [4] it was 20%; in assay [17] it was 26%; in assay [18] it was 59%; in assay [5] it was 9%. In addition, the residual activity in [19] was determined as 52%; in assay [20], 7%; in assay [7], 34%; in assay [8] it was 59%; in [9], 10%; in [10], 74%. The residual activity in assay [11] turned out to be 16%; in assay [12] it was 39%; in assay [13], 5%; in assay [14], 67%; in [15], 16%.
With `CNc1cc2c(Nc3cccc(Br)c3)ncnc2cn1`, the residual activity came out at 34% in [1]; 8% in [2]; 26% in [4]; 111% in assay [16]; 99% in assay [17]; 123% in assay [18]. In addition, the residual activity in [5] was determined as 94%; in assay [19] it was 105%; in assay [20] it was 107%; in assay [6], 88%; in assay [7], 83%; in assay [8], 98%. Further, the residual activity in assay [9] was found to be 110%; in assay [10], 79%; in assay [11], 89%; in assay [12], 94%; in assay [13] it was 81%; in assay [14], 87%. Further, the residual activity in assay [15] turned out to be 74%.
Take `COc1ccc(OC)c2c(=S)c3ccccc3[nH]c12`: the residual activity came out at 78% in assay [1]; 76% in [2]; 99% in assay [3]; 89% in assay [4]; 100% in assay [16]; 94% in assay [17]. Further, the residual activity in assay [18] stood at 85%; in [5] it was 80%; in assay [19], 85%; in assay [20], 74%; in assay [6] it was 92%; in [7], 73%. Further, the residual activity in [8] is 97%; in assay [9], 58%; in assay [10], 105%; in [11], 67%; in [12] it was 90%; in [13], 85%. The residual activity came to 123% in [14] and 87% in [15].
Consider `Nc1ccc2ncnc(NCCc3ccc(Oc4ccccc4)cc3)c2c1`, for which the residual activity in [2] was 49%; in assay [3], 113%; in [4], 99%; in [16], 99%; in assay [17], 95%; in [18], 92%. Besides, the residual activity in assay [5] came out at 80%; in assay [19], 98%; in assay [20] it was 90%; in assay [6] it was 107%; in assay [7] it was 90%; in assay [8], 99%. Further, the residual activity in assay [9] worked out at 85%; in [10] it was 123%; in assay [11], 98%; in [12] it was 114%; in assay [13], 96%; in assay [14], 98%. Further, the residual activity in [15] worked out at 85%.
Take `CC(=O)c1ccc(N2CCOCC2)cc1O`: the residual activity in [1] is 93%; in [2] it was 95%; in [3], 110%; in assay [16], 104%; in [17], 100%; in [18], 103%. In addition, the residual activity was 88% in [5]; 104% in [19]; 100% in [20]; 106% in assay [6]; 83% in assay [7]; 86% in [8]. Moreover, the residual activity in assay [9] worked out at 74%; in [10], 95%; in [11] it was 84%; in assay [12], 99%; in [13], 89%; in assay [14] it was 91%. Moreover, the residual activity in assay [15] amounted to 97%.
On to `N#CCCc1ccc2c(c1)-c1[nH]c3ccc([N+](=O)[O-])cc3c1CC(=O)N2`, for which the residual activity in [3] amounted to 39%; in [4], 13%; in [16] it was 3%; in [17] it was 0%; in assay [18] it was 0%; in assay [5], 1%. For the same molecule, the residual activity is 1% in assay [19]; -2% in [20]; 2% in [6]; 0% in [7]; -1% in assay [8]; 0% in assay [9]. Also, the residual activity in assay [10] stood at 0%; in [11], 0%; in assay [12], 30%; in assay [13] it was 8%.
Take `Oc1ccc(-c2nc(-c3ccc(F)cc3)c(-c3ccncc3)[nH]2)cc1`: the residual activity in assay [1] is 102%; in assay [2] it was 63%; in assay [3] it was 124%; in [4] it was 90%; in assay [16], 101%; in assay [17], 92%. Besides, the residual activity came out at 95% in assay [18]; 88% in assay [5]; 108% in [19]; 91% in assay [20]; 109% in assay [6]; 93% in assay [7]. In addition, the residual activity turned out to be 105% in assay [8]; 91% in [9]; 127% in assay [10]; 99% in assay [11]; 123% in [12]; 109% in assay [13]. Moreover, the figures for the residual activity in [14] and in [15] were 104% and 102%, respectively.
